Sm TGR inh – qHTS Assay for the Inhibitors of Schistosoma Mansoni Peroxiredoxins; purified TGR, DTNB reduction, TNB absorbance 405 nm; Potency, µM (series often up to 114 µM), without a hit: at the top dose activity change, negative = inhibition, most hits filed as inhibitors; 360,000 compounds, 3% hits; AID 485364, 2010; also: potency is read from the fitted curve at half-maximal effect; nearly all actives have a fitted effect of over 60% in size
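TGR 20 nM + NADPH 100 uM (dispensed conc.), cpd preinc 15 min RT; start with NADPH (500 uM addition) then DTNB (15 mM addition). Kinetic TNB absorbance, 405 nm filter. Four-parameter Hill fit across titration.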
FMDV inh – High Throughput Screening for Foot and Mouth Disease Virus Antivirals | FMDV antiviral cell-based qHTS | 410,000 compounds, 1.2% hits | Potency, µM (top dose mostly 57.9 µM), for inactives: at the top dose activity change, negative = inhibition, hits mostly inhibitors; calls by dose curve; tested in HEK293T cells; also: read-out not given here; potency is read from the fitted curve at half-maximal effect; nearly all actives have a fitted effect of over 45% in size
VACV mCherry inh – qHTS for Stage-Specific Inhibitors of Vaccinia Orthopoxvirus: mCherry Reporter Primary qHTS; 310,000 compounds, 0.63% hits; Vaccinia virus mCherry reporter infection, fluorescence; Potency, µM (titrated, usually from 36.5 µM), without a hit: at the top dose activity change, negative = inhibition, usual class: inhibitors; calls by dose curve; tested in A549 cells; also: potency is read from the fitted curve at half-maximal effect; nearly all actives have a fitted effect of over 35% in size
VACV Venus inh – qHTS for Stage-Specific Inhibitors of Vaccinia Orthopoxvirus: Venus Reporter Primary qHTS; Potency, µM (doses to about 36.5 µM), inactives show at the top dose activity change, negative = inhibition, most hits filed as inhibitors; Vaccinia virus Venus reporter expression, fluorescence; AID 720580, 2013; 330,000 compounds, 0.46% hits; calls by dose curve; tested in A549 cells; also: potency is read from the fitted curve at half-maximal effect; nearly all actives have a fitted effect of over 30% in size
HCV inhibitor – qHTS Assay for Inhibitors of Hepatitis C Virus (HCV) | Huh7.5.1 HCVcc-Cre infection, luciferase reporter, 44 h | Potency, µM (top dose mostly 41.8 µM), for the others: at the top dose activity change, negative = inhibition, actives largely listed as inhibitors | 340,000 compounds, 3.4% hits; also: potency is read from the fitted curve at half-maximal effect
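1,000 cells/well; 4 h culture; + compound; + HCVcc-Cre (~0.5 moi); 44 h; luciferase substrate, RT 15 min; read 15 sec.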
HCMV inh – qHTS Assay for inhibitors of the human cytomegalovirus (HCMV); HFF cells, HCMV-luciferase reporter, 72 h; hits give low values; activity change, negative = inhibition, % at 57.5 µM; 410,000 compounds, 4.5% hits; AID 1259415, 2018; in the data active = activity change below about -60%; inconclusive = no clear call, values can overlap the other calls; inactive = above about -39%
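Two-dose cell screen: HFF monolayers treated with compounds and infected with luciferase-expressing HCMV at 1 PFU/cell, 72 h at 37C, then lysed for luciferase measurement.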
Starred values were filed as active, the others as inactive; ! = not active in a repeat; [ ] = dose if it differs, or a comment. Shown are actives, neighbours in structure and some others; about 9.3% of the full set was active somewhere. Unless noted, calls follow the shape of the dose curve; as a rule, active = well fitted curve in the direction sought with a large enough effect; inconclusive = small, poorly fitted or top-dose-only effect, or another doubt; inactive = no such curve, though single readings can be large; an effect the other way counts as inactive or inconclusive. % is scaled to controls: 0 for no effect and ±100 for the full control effect.

For COc1ccc(-c2ccc(/C=C(\NC(=O)c3ccccc3)C(=O)N3CCOCC3)o2)cc1 the results were Sm TGR inh -0.3%[57.1 µM], FMDV inh -11.2%, VACV mCherry inh inconclusive, VACV Venus inh inconclusive, HCV inhibitor -24.9% and HCMV inh -62.9*.
Screening CN(C)CCCN1c2ccccc2Sc2ccc(Cl)cc21 returned Sm TGR inh -5.1%, FMDV inh inconclusive, VACV mCherry inh inconclusive, VACV Venus inh inconclusive, HCV inhibitor inconclusive and HCMV inh -66.1*!.
`CCOc1ccccc1N(CC(=O)NC1CCCCC1)C(=O)c1nsc(Cl)c1Cl` gave Sm TGR inh 0.0%, FMDV inh 13.5%, VACV mCherry inh inactive, VACV Venus inh -6.9%, HCV inhibitor 9.3% and HCMV inh -35.9.
`Cc1ccc(C)c(S(=O)(=O)N2CCCC2CNC(=O)C(=O)NCc2ccco2)c1` (centres undefined) gave Sm TGR inh -3.4%, FMDV inh -23.2%, VACV mCherry inh inactive, VACV Venus inh -14.8%, HCV inhibitor -0.2% and HCMV inh -27.6.
For CSc1ccc(C(=O)C2CCCN(Cc3cccnc3)C2)cc1 (centres undefined) the results were Sm TGR inh 3.0%, FMDV inh inconclusive, VACV mCherry inh -5.3%, VACV Venus inh -8.7%, HCV inhibitor inconclusive and HCMV inh -62.0*.
For COC(=O)c1c(NC(=O)Cc2cccs2)sc(C)c1C the results were Sm TGR inh -10.6%, FMDV inh -7.6%, HCV inhibitor 11.2µM* and HCMV inh 11.5.
`COc1cc2cc(CCCOC(=O)c3ccco3)oc(=O)c2cc1OC` gave Sm TGR inh 50.1µM*, FMDV inh -16.2%, VACV mCherry inh -2.1%, VACV Venus inh -17.1%, HCV inhibitor -8.5% and HCMV inh 3.8.
`O=S(=O)(c1ccc(NCC2CCCCC2)nc1)N1CCOCC1` gave Sm TGR inh -13.8%, FMDV inh 0.0%, VACV mCherry inh -22.7%, VACV Venus inh inconclusive, HCV inhibitor 15.0% and HCMV inh -16.3.
Screening CCC(C)(C#CCN1CCCCC1)OCCC#N (centres undefined) returned Sm TGR inh 39.8µM*, FMDV inh -17.4%, VACV mCherry inh inactive, VACV Venus inh -0.4%, HCV inhibitor -13.2% and HCMV inh 6.7.
Screening Cc1ccc(NC(=O)CSc2nnc(C)n2CC2CCCO2)cc1 (centres undefined) returned Sm TGR inh 16.7%, FMDV inh -15.4%, HCV inhibitor 17.3% and HCMV inh -27.8.
Screening C[C@@H](NC(=O)[C@@H]1Cc2ccccc2CN1C(=O)OC(C)(C)C)C(=O)NCc1ccco1 returned Sm TGR inh -11.8%, FMDV inh 2.4%, HCV inhibitor 17.6% and HCMV inh 7.4.
Cc1ccc(N=C2NC(=O)/C(=C/C=C/c3ccco3)S2)cc1 was read as Sm TGR inh 44.7µM*, FMDV inh 25.2%, VACV mCherry inh -17.7%, VACV Venus inh 11.8%, HCV inhibitor -4.3% and HCMV inh 84.3.
`CC1(C)CC(N2CCCC2)=CC(=[N+]2CCCCC2)C1` gave Sm TGR inh -5.8%, FMDV inh inconclusive, HCV inhibitor -25.8% and HCMV inh -92.5*.
For COc1ccccc1NS(=O)(=O)c1cccc(NC(=O)Nc2cccc(Cl)c2)c1 the results were Sm TGR inh -4.5%, FMDV inh inconclusive, VACV mCherry inh inconclusive, VACV Venus inh inconclusive, HCV inhibitor inconclusive and HCMV inh -94.7*.
`Nc1nc(Nc2ccccc2F)nc(NCc2ccccc2)c1[N+](=O)[O-]` gave Sm TGR inh 1.1%, FMDV inh -2.2%, HCV inhibitor inconclusive and HCMV inh -14.4.
Screening COc1ccc(N2CCN(C(=O)C3CCCN(S(=O)(=O)c4ccc5c(c4)oc(=O)n5C)C3)CC2)cc1 (centres undefined) returned Sm TGR inh 3.5%, FMDV inh inconclusive, VACV mCherry inh -14.4%, VACV Venus inh -8.3%, HCV inhibitor -3.3% and HCMV inh -10.6.
`CC(C)(C)c1ccc(C(=O)c2c[nH]c(C(=O)NCC3CCCO3)c2)cc1` (centres undefined) gave Sm TGR inh -13.7%, FMDV inh -19.7%, VACV Venus inh -22.3%, HCV inhibitor -24.1% and HCMV inh 57.1.
CC(=O)c1c(C)n(-c2ccccc2)c2ccc(O)cc12 was read as Sm TGR inh -1.1%, FMDV inh -29.5%, HCV inhibitor inconclusive and HCMV inh -63.8*.
`Cc1nn(-c2cc(C(F)(F)F)ccc2Cl)c2nc(C(Cl)(Cl)Cl)[nH]c(=O)c12` gave Sm TGR inh 20µM*, FMDV inh inconclusive, VACV mCherry inh -5.0%, VACV Venus inh -21.4%, HCV inhibitor -0.1% and HCMV inh -26.3.
Screening COc1ccc(C(=O)/C=C2\Sc3ccccc3N2C)cc1 returned FMDV inh -5.5%, VACV mCherry inh -25.0%, VACV Venus inh -8.2%, HCV inhibitor 10µM* and HCMV inh 127.1.
`CCN=C1S/C(=C\c2cc(OCC)c(O)cc2Br)C(=O)N1CC` gave Sm TGR inh -20.3%, FMDV inh 31.6µM*, VACV mCherry inh inconclusive, VACV Venus inh inconclusive, HCV inhibitor inconclusive and HCMV inh -9.0.
For COc1ccc(C(=O)NCC(c2ccc3c(c2)OCO3)N2CCOCC2)cc1 (centres undefined) the results were Sm TGR inh -1.5%, FMDV inh -10.1%, VACV mCherry inh -2.4%, VACV Venus inh -9.1% and HCMV inh inconclusive.
`Cc1cc(NC(=O)OC(C)(C)C)c(-n2nnnc2C(C(=O)c2ccc3c(c2)OCO3)N2CCCCC2)cc1C` (centres undefined) gave HCMV inh -8.3.
Screening CC(C)c1c(O)ccc2c1CC[C@H]1C(C)(C)CCC[C@]21C returned FMDV inh inconclusive, VACV mCherry inh -23.1%, VACV Venus inh inconclusive, HCV inhibitor 2µM* and HCMV inh 12.6.
For Cc1ccccc1-c1nc(CS(=O)CC(=O)NC2CCCCC2)c(C)o1 (centres undefined) the results were Sm TGR inh 39.8µM*, FMDV inh 93.0%, HCV inhibitor 18.0% and HCMV inh -8.7.
